# Inconclusive results are not listed. More than one record can exist for a structure, and the calls need not agree. Activity calls are given as the source filed them. How the source made its calls, unless noted: active means hit-call score of the fitted dose curve at least 0.9, where 1 is the maximum; inactive means score below 0.9.
# What was measured:
# [1] = biological target: Glucocorticoid receptor (Homo sapiens) (UniProt P04150); test: ATG_GR_TRANS: Attagene TRANS-FACTORIAL HepG2 Assay for human Glucocorticoid Receptor (GR) (AID 2282978; active means hit-call score of the fitted dose curve at least 0.9, where 1 is the maximum;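 further: activators score as hits since higher reporter transcript over DMSO is fitted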); conditions: HepG2 Attagene TRANS GR reporter, mRNA transcription
# Outline: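 Exogenous NR-GAL4 fusion activity was assessed through induced GAL4-UAS reporter transcripts in transfected human HepG2 cells, quantified after 24 h by RT-PCR and fluorescent capillary electrophoresis with DMSO as baseline.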
# [2] = ATG_M_06_TRANS: Attagene TRANS-FACTORIAL HepG2 Assay for M06 Transcription Factor (Internal Marker) (AID 2282983; active means hit-call score of the fitted dose curve at least 0.9, where 1 is the maximum); conditions: HepG2 Attagene TRANS M06 internal marker reporter
# Outline: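 Background-control reporter readout: after 24 h chemical exposure of transiently transfected HepG2 (GAL4-UAS reporter units), mRNA quantified by RT-PCR with fluorescent labeling and capillary electrophoresis. Gain-of-signal fitting against DMSO baseline.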
# [3] = ATG_M_32_TRANS: Attagene TRANS-FACTORIAL HepG2 Assay for M32 Transcription Factor (Internal Marker) (AID 2282984; active means hit-call score of the fitted dose curve at least 0.9, where 1 is the maximum;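 further: transcript level of a background control reporter unit measured by RT-PCR and capillary electrophoresis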); conditions: HepG2 Attagene TRANS M32 internal marker reporter
# Outline: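 Cell-based TRANS-format assay in HepG2: exogenous chimeric GAL4 reporter units transiently expressed, compounds applied 24 h. Reporter mRNA detected by RT-PCR plus capillary electrophoresis; this readout is an internal background marker.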
# [4] = biological target: Nuclear receptor subfamily 4 group A member 2 (Homo sapiens) (UniProt P43354); test: ATG_NURR1_TRANS: Attagene TRANS-FACTORIAL HepG2 Assay for human Nuclear Receptor Related Protein 1 (NURR1) (AID 2282985; active means hit-call score of the fitted dose curve at least 0.9, where 1 is the maximum); conditions: HepG2 Attagene TRANS reporter, mRNA readout
# Outline: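 Measures transcriptional activation by an exogenous NR-Gal4 chimera in transfected HepG2 liver cells. After 24 h, reporter RNA is reverse-transcribed, amplified and resolved by capillary electrophoresis; DMSO defines baseline.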
# [5] = biological target: Transcriptional activator Myb (Homo sapiens) (UniProt P10242); test: ATG_Myb_CIS: Attagene CIS-FACTORIAL HepG2 Assay for human Myeloblastosis (Myb) Proto-Oncogene Transcription Factor (AID 2282986); conditions: HepG2 Attagene CIS-FACTORIAL Myb reporter transcription; actives raise or lower the signal
# Outline: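 In this HepG2 transient-transfection format, cis-regulated reporter mRNA is quantified 24 h post-dosing by RT-PCR with capillary electrophoresis, fitted bidirectionally to DMSO baseline.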
# [6] = biological target: Nuclear respiratory factor 1 (Homo sapiens) (UniProt Q16656); test: ATG_NRF1_CIS: Attagene CIS-FACTORIAL HepG2 Assay for human Nuclear Respiratory Factor 1 (NRF1) Orphan Gene (AID 2282987); conditions: HepG2 NRF1 cis-element reporter, Attagene multiplex; actives raise or lower the signal
# Outline: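 Using DMSO as baseline, gain- or loss-of-signal was fitted for reporter mRNA levels in HepG2 cells transiently transfected with cis-regulated reporter units. Samples were taken 24 h after dosing and read by RT-PCR with capillary electrophoresis.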
# [7] = ATG_NFI_CIS: Attagene CIS-FACTORIAL HepG2 Assay for human Nuclear Factor I (NFI) (AID 2282989); conditions: HepG2 cis-regulatory reporter, NFI response element transcription; actives raise or lower the signal
# Outline: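 Reporter transcription driven by endogenous transcription factors in HepG2 cells; 24 h treatment. Quantitation by labelled RT-PCR fragments on capillary electrophoresis, gain- or loss-of-signal relative to DMSO.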
# [8] = biological target: Myc proto-oncogene protein (Homo sapiens) (UniProt P01106); test: ATG_Myc_CIS: Attagene CIS-FACTORIAL HepG2 Assay for human Myelocytomatosis (Myc) Proto-Oncogene Transcription Factor (AID 2282990); conditions: HepG2, Attagene cis-reporter transcription factor activity; actives raise or lower the signal
# Outline: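 HepG2, transient MRTU transfection (cis promoters, endogenous TFs); 24 h dosing; TriZol RNA → oligo(dT) RT → PCR → 6-FAM primer extension → HpaI cut → CE. Bidirectional fit vs DMSO.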
# [9] = ATG_NF_kB_CIS: Attagene CIS-FACTORIAL HepG2 Assay for human Nuclear Factor Kappa B (NF-kB) (AID 2282991); conditions: HepG2 Attagene cis-factorial NF-kB reporter mRNA; actives raise or lower the signal
# Outline: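 Endpoint from a 52-component multiplexed HepG2 reporter panel: cis-regulated transcription units transiently transfected, 24 h dosing, reporter mRNA quantified by RT-PCR and capillary electrophoresis, scored as increase or decrease against DMSO.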
# [10] = ATG_NRF2_ARE_CIS: Attagene CIS-FACTORIAL HepG2 Assay for human Nuclear Factor Erythroid 2 Related Factor 2 (NFR2) response to Antioxidant Response Elements (ARE) (AID 2282992); conditions: HepG2 Attagene ARE/NRF2 reporter, transcription factor activity; actives raise or lower the signal
# Outline: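 Endogenous transcription factor activity read out as reporter transcript levels (RT-PCR plus capillary electrophoresis, fluorescence) in transiently transfected HepG2 cells. Measured at 24 h after dosing; gain or loss of signal fitted versus DMSO.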
# [11] = ATG_Oct_MLP_CIS: Attagene CIS-FACTORIAL HepG2 Assay for human Octamer-Binding Transcription Factor (Oct) (AID 2282993); conditions: HepG2 Attagene cis-factorial Oct reporter, mRNA; actives raise or lower the signal
# Outline: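 Transfected HepG2 cells, 24 h treatment. Reporter mRNA quantified by RT-PCR–capillary electrophoresis; bidirectional fitting against DMSO.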
# [12] = biological target: Cellular tumor antigen p53 (Homo sapiens) (UniProt P04637); test: ATG_p53_CIS: Attagene CIS-FACTORIAL HepG2 Assay for human p53 Transcription Factor (AID 2282994); conditions: HepG2 p53 cis-element reporter, Attagene mRNA; actives raise or lower the signal
# Outline: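 Endogenous p53 activity read in transiently transfected HepG2 from a cis-element-driven reporter transcript after 24 h exposure. RNA reverse-transcribed, PCR-amplified, fluorescently labelled and sized by capillary electrophoresis; gain or loss fitted against DMSO baseline.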
# [13] = BSK_3C_TissueFactor: BioMAP Diversity Plus: 3C Assay for Tissue Factor Biomarker Activity (AID 2282997); conditions: BioMAP 3C HUVEC, tissue factor biomarker readout; actives raise or lower the signal
# Outline: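 Tissue factor on primary human umbilical vein endothelium was read by ELISA 24 h after dosing, gain or loss relative to DMSO. Cytotoxicity ran alongside via SRB (0.1%, TCA-fixed, 560 nm).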
# [14] = BSK_3C_uPAR: BioMAP Diversity Plus: 3C Assay for Urokinase-type plasminogen activator receptor (uPAR) Biomarker Activity (AID 2282998); conditions: BioMAP 3C HUVEC, uPAR biomarker ELISA; actives raise or lower the signal
# Outline: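 Readout: ELISA for surface uPAR. System: human umbilical vein endothelial primary cells, 24 h after chemical exposure. Analysis: bidirectional fit, DMSO baseline.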
# [15] = BSK_3C_VCAM1: BioMAP Diversity Plus: 3C Assay for Vascular cell adhesion molecule 1 (VCAM1) Biomarker Activity (AID 2282999); conditions: BioMAP 3C HUVEC, VCAM1 ELISA, cytokine-stimulated; actives raise or lower the signal
# Outline: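 Activity fitted in both directions relative to DMSO, with ELISA measurement of the surface marker on primary HUVEC (3C) at 24 h post-treatment; parallel SRB staining (0.1% SRB, TCA-fixed, 560 nm) flagged overt cytotoxicity.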
# [16] = BSK_4H_Eotaxin3: BioMAP Diversity Plus: 4H Assay for Eotaxin 3 Biomarker Activity (AID 2283000); conditions: primary human endothelial cells (HUVEC); actives raise or lower the signal;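 on outcome: CCL26 protein level quantified by ELISA in parallel with SRB cytotoxicity check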
# Outline: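 Human umbilical vein endothelial cells (BSK_4H system) dosed with test chemical; Eotaxin-3 (CCL26) measured by ELISA 24 h after dosing. Bidirectional curve fitting relative to DMSO negative control as baseline.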
# [17] = biological target: human Peroxisome Proliferator-activated Receptor alpha (PPARa), PPARA (gene 5465) (UniProt Q07869); test: ATG_PPARa_TRANS: Attagene TRANS-FACTORIAL HepG2 Assay for human Peroxisome Proliferator-activated Receptor alpha (PPARa) (AID 2283001; active means hit-call score of the fitted dose curve at least 0.9, where 1 is the maximum;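 on AC50: potency for gain of reporter signal over DMSO so agonist or activator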)
# Outline: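 Transfected HepG2 cells treated with test chemical for 24 h. RNA isolated, reverse-transcribed with oligo(dT), PCR-amplified, FAM-labelled and HpaI-digested. Fragments sized by capillary electrophoresis; gain-of-signal fit relative to DMSO.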
# [18] = biological target: Oxysterols receptor LXR-beta (Homo sapiens) (UniProt P55055); test: ATG_LXRb_TRANS: Attagene TRANS-FACTORIAL HepG2 Assay for human Liver X Receptor beta (LXRb) (AID 2282981; active means hit-call score of the fitted dose curve at least 0.9, where 1 is the maximum); conditions: HepG2 Attagene TRANS GAL4-LXRb reporter, mRNA
# Outline: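 After 24 h of chemical treatment, transfected HepG2 cells yield total RNA; reporter cDNA is PCR-amplified, FAM-labelled, HpaI-cut and run on capillary electrophoresis. Signal reflects chimeric LXRb-Gal4 activity on GAL4-UAS reporters.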
# [19] = biological target: Oxysterols receptor LXR-alpha (Homo sapiens) (UniProt Q13133); test: ATG_LXRa_TRANS: Attagene TRANS-FACTORIAL HepG2 Assay for human Liver X Receptor alpha (LXRa) (AID 2282980; active means hit-call score of the fitted dose curve at least 0.9, where 1 is the maximum); conditions: HepG2 Attagene TRANS reporter, LXRa transactivation
# Outline: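 Chemical-induced reporter mRNA measured by RT-PCR with fluorescent labelling and capillary electrophoresis after 24 h dosing of transiently transfected HepG2 cells expressing exogenous NR-Gal4 chimeras; increases scored against DMSO baseline.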
# [20] = biological target: Bile acid receptor (Homo sapiens) (UniProt Q96RI1); test: ATG_FXR_TRANS: Attagene TRANS-FACTORIAL HepG2 Assay for Farnesoid X Receptor (FXR) (AID 2282979; active means hit-call score of the fitted dose curve at least 0.9, where 1 is the maximum;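 further: hits raise reporter mRNA above DMSO so AC50 marks FXR activation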); conditions: HepG2 Attagene TRANS FXR-GAL4 reporter transcription
# Outline: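 Reporter transcripts from transfected HepG2 cells were measured 24 h after dosing, using RT-PCR with capillary electrophoresis of 6-FAM-labelled fragments. The read-out reflects activity of exogenous FXR-Gal4 chimera on GAL4-UAS units, with induction relative to DMSO.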
# Myc proto-oncogene protein (Homo sapiens), sequence (P01106 whole entry, looked up): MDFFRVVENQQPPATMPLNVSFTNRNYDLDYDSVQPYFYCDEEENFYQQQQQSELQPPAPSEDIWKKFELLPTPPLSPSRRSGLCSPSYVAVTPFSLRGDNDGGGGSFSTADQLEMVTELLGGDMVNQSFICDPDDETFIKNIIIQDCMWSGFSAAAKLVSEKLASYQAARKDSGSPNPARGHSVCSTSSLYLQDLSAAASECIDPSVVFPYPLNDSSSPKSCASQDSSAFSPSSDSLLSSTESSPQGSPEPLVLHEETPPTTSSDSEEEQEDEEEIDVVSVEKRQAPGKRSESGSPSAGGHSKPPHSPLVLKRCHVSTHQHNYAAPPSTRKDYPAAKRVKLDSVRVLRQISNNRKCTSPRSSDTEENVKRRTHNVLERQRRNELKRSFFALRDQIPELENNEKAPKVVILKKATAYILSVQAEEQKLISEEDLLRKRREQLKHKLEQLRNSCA
# Glucocorticoid receptor (Homo sapiens), sequence (P04150 whole entry, looked up, the tested form may be a part): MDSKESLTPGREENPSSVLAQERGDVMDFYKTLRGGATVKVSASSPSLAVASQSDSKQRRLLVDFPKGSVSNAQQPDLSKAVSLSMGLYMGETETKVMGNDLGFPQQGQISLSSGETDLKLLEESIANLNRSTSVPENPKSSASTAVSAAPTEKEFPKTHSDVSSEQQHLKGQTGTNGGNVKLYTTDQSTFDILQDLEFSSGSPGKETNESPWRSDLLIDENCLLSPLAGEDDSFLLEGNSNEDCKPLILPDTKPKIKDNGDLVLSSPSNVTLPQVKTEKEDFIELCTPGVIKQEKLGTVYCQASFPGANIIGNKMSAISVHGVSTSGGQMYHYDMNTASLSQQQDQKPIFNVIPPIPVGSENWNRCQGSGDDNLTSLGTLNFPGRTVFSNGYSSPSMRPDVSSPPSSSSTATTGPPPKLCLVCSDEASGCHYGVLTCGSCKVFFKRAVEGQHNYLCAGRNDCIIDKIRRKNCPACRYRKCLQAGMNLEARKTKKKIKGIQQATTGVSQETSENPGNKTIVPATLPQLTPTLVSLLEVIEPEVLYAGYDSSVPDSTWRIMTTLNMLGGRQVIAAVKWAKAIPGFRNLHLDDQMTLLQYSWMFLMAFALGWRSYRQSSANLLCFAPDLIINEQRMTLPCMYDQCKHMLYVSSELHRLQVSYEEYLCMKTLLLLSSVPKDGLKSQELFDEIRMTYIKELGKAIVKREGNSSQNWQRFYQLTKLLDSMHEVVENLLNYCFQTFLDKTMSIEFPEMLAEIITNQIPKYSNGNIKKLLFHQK
# Nuclear respiratory factor 1 (Homo sapiens), sequence (Q16656 whole entry, looked up): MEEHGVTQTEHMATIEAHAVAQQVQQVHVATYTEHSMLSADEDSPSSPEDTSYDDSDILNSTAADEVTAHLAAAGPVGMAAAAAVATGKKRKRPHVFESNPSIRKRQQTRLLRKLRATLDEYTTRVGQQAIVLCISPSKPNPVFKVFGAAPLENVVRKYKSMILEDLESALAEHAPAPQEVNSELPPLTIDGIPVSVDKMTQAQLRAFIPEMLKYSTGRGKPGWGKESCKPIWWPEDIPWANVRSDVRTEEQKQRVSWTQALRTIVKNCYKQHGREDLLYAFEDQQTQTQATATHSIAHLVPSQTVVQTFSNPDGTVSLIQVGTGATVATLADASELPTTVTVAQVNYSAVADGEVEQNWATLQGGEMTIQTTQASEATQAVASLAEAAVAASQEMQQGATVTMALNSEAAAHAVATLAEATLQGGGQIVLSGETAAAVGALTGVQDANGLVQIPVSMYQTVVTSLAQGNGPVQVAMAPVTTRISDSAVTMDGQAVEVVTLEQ
# human Peroxisome Proliferator-activated Receptor alpha (PPARa), PPARA (gene 5465), sequence (Q07869 whole entry, looked up, the tested form may be a part): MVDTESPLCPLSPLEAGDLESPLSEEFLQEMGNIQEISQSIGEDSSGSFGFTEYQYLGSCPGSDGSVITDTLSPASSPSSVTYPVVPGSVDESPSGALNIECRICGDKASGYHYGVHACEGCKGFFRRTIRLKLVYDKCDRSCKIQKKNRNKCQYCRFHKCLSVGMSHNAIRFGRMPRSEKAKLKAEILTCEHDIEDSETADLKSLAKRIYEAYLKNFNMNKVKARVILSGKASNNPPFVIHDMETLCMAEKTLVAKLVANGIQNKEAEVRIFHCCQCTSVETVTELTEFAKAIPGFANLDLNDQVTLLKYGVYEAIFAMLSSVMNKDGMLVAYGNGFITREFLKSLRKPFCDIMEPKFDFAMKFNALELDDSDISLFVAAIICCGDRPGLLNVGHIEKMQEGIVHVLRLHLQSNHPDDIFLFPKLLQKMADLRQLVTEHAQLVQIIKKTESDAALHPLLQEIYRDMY
# Oxysterols receptor LXR-alpha (Homo sapiens), sequence (Q13133 whole entry, looked up, the tested form may be a part): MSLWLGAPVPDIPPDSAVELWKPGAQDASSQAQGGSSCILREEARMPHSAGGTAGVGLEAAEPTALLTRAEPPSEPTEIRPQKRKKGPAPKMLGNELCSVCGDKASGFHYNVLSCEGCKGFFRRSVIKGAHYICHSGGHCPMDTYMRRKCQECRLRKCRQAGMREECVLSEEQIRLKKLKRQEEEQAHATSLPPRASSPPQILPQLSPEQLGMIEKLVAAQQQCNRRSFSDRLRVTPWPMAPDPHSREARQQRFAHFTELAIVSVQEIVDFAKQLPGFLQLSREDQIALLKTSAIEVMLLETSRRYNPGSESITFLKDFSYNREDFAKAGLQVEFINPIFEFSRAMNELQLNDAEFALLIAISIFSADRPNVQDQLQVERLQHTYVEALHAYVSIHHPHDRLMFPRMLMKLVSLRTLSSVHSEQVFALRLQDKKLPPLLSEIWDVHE
# Oxysterols receptor LXR-beta (Homo sapiens), sequence (P55055 whole entry, looked up, the tested form may be a part): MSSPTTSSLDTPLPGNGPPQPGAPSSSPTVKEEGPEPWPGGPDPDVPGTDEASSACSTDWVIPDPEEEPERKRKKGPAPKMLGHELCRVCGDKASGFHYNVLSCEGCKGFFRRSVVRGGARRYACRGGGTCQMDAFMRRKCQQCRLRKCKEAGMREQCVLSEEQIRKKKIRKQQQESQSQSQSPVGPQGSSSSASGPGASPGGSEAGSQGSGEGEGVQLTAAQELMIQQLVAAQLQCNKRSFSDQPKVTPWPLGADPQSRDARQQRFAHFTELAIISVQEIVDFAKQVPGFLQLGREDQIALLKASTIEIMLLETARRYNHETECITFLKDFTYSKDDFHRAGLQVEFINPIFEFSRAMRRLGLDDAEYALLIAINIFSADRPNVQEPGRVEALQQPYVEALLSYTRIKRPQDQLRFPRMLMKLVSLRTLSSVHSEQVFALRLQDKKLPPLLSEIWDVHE
# Transcriptional activator Myb (Homo sapiens), sequence (P10242 whole entry, looked up): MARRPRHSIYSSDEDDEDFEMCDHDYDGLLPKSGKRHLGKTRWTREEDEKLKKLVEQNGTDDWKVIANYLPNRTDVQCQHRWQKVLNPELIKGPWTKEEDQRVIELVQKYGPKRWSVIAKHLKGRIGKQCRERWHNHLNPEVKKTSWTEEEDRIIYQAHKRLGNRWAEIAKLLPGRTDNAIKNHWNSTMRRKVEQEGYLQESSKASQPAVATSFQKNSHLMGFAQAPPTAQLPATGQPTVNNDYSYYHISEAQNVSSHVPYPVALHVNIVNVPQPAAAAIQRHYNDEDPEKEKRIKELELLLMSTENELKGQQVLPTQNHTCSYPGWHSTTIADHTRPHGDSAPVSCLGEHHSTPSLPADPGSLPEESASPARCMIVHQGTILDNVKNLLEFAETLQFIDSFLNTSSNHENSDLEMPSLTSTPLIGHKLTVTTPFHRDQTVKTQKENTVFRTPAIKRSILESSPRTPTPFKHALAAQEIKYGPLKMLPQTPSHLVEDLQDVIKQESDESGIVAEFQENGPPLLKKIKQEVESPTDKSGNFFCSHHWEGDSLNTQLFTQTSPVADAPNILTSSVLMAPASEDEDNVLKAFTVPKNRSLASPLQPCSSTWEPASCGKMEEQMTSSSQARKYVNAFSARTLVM
# Cellular tumor antigen p53 (Homo sapiens), sequence (P04637 whole entry, looked up): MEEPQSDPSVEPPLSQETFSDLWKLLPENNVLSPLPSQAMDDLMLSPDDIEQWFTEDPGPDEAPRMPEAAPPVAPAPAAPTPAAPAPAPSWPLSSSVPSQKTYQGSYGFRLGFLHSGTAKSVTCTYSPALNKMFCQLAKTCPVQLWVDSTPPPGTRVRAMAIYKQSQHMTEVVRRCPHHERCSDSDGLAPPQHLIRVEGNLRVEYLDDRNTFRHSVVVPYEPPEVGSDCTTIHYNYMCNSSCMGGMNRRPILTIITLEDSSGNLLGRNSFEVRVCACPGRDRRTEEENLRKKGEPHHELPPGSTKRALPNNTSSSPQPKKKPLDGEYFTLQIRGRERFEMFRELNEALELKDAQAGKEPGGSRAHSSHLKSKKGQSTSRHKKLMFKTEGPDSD
# Nuclear receptor subfamily 4 group A member 2 (Homo sapiens), sequence (P43354 whole entry, looked up, the tested form may be a part): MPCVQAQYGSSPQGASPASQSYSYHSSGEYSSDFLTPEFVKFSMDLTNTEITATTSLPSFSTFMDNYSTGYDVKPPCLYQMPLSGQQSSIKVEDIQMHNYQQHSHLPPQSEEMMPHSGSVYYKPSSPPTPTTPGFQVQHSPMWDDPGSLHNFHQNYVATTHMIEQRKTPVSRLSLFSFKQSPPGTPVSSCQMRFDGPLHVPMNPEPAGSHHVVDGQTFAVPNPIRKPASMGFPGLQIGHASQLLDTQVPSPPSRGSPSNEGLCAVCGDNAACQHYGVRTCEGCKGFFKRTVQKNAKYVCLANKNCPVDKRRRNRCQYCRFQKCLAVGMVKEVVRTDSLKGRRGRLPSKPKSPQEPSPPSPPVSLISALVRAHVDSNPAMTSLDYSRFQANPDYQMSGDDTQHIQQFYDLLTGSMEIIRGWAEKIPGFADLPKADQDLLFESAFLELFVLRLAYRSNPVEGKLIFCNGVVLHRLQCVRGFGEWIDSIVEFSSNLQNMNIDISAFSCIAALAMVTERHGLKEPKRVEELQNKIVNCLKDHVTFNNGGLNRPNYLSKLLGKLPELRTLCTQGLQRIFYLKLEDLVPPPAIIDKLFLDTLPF
smiles,measurement,setting,value
CC(C)(C)c1cc(/C=C2\SC(N)=NC2=O)cc(C(C)(C)C)c1O,outcome,[1],inactive
same,outcome,[2],inactive
same,outcome,[3],inactive
same,outcome,[4],inactive
same,outcome,[5],inactive
same,outcome,[6],inactive
same,AC50,[7],18.4 µM (active)
same,outcome,[8],inactive
same,outcome,[9],inactive
same,AC50,[10],11.6 µM (active)
same,AC50,[11],16.2 µM (active)
same,AC50,[12],11 µM (active)
same,AC50,[13],14.8 µM (active)
same,AC50,[14],31.6 µM (active)
same,AC50,[15],29.4 µM (active)
same,AC50,[16],30.4 µM (active)
same,outcome,[17],inactive
c1ccc2ccccc2c1,outcome,[18],inactive
same,outcome,[2],inactive
same,outcome,[3],inactive
same,outcome,[4],inactive
same,outcome,[5],inactive
same,AC50,[6],100 µM (active)
same,outcome,[6],inactive
same,outcome,[7],inactive
same,outcome,[8],inactive
same,outcome,[9],inactive
same,outcome,[10],inactive
same,outcome,[11],inactive
same,outcome,[12],inactive
same,outcome,[13],inactive
same,outcome,[14],inactive
same,outcome,[15],inactive
same,outcome,[16],inactive
same,outcome,[17],inactive
CN1C(=O)CC[C@H]1c1cccnc1,outcome,[19],inactive
same,outcome,[18],inactive
same,outcome,[2],inactive
same,outcome,[3],inactive
same,outcome,[5],inactive
same,outcome,[6],inactive
same,outcome,[7],inactive
same,outcome,[8],inactive
same,outcome,[9],inactive
same,outcome,[10],inactive
same,outcome,[11],inactive
same,outcome,[12],inactive
same,outcome,[13],inactive
same,outcome,[14],inactive
same,outcome,[15],inactive
same,outcome,[16],inactive
same,outcome,[17],inactive
OC12N=C(c3ccccc3)SC1Cc1cc(Cl)ccc12 (stereo not drawn),outcome,[20],inactive
same,outcome,[19],inactive
same,outcome,[18],inactive
same,outcome,[3],inactive
same,outcome,[4],inactive
same,outcome,[5],inactive
same,outcome,[6],inactive
same,outcome,[7],inactive
same,outcome,[8],inactive
same,AC50,[10],3.75 µM (active)
same,outcome,[11],inactive
same,outcome,[12],inactive
same,AC50,[13],5.1 µM (active)
same,outcome,[14],inactive
same,outcome,[15],inactive
same,AC50,[16],20 µM (active)
same,outcome,[17],inactive
O=C=NCCCCCCN=C=O,outcome,[20],inactive
same,outcome,[19],inactive
same,outcome,[18],inactive
same,outcome,[2],inactive
same,outcome,[3],inactive
same,outcome,[5],inactive
same,outcome,[6],inactive
same,outcome,[7],inactive
same,outcome,[8],inactive
same,outcome,[9],inactive
same,outcome,[10],inactive
same,outcome,[11],inactive
same,outcome,[12],inactive
same,outcome,[13],inactive
same,outcome,[14],inactive
same,outcome,[15],inactive
same,outcome,[16],inactive
CCCCCCCCCC(=O)O,outcome,[1],inactive
same,outcome,[2],inactive
same,outcome,[3],inactive
same,outcome,[5],inactive
same,outcome,[6],inactive
same,outcome,[7],inactive
same,outcome,[8],inactive
same,AC50,[9],104 µM (active)
same,outcome,[9],inactive
same,outcome,[10],inactive
same,outcome,[11],inactive
same,outcome,[12],inactive
same,outcome,[13],inactive
same,outcome,[14],inactive
same,outcome,[15],inactive
same,outcome,[16],inactive
same,AC50,[17],29.1 µM (active)

# Source: PubChem BioAssay (EPA / NIEHS)
